Most compounds without a hit are left out; they make up all but 4.2% or so of the library.
tim10-1 inh: growth inhibitors of tim10-1 mutant yeast, primary screen, luminescence, uHTS; inhibition, % at 20 µM; AID 463190, 2010; hit rate 2.2% among 330,000; S. cerevisiae tim10-1 ts strain growth, BacTiter-Glo, 24 h;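 active = inhibition of at least 40%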;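 note: mutant grown at 25 °C; 0% = DMSO wells with yeast and 100% = wells holding no yeast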
V-ATPase pHluor: regulators of yeast V-ATPase proton pumping, primary screen, pHLuorin cytosolic pH fluorescence. hit rate 0.37% among 350,000. response, % at 10 µM. S. cerevisiae; in the data active = response mostly above about 7.3%, no sharp cut-off; inactive = mostly below about 5.4%; note: actives read high
tim23-1 inh: growth inhibitors of tim23-1 mutant yeast, primary screen, luminescence, uHTS | S. cerevisiae tim23-1 growth, BacTiter-Glo luminescence, 24 h | inhibition, % at 20 µM | hit rate 1.3% among 330,000 | AID 463212, 2010;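 active = growth inhibition of the mutant yeast at or above 50%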;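 note: temperature-sensitive mutant grown at 25 °C; plate controls were DMSO-treated mutant yeast for no effect and medium wells lacking yeast for full effect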
NALP1 inh: NALP1 inflammasome inhibitors in reconstituted yeast, colorimetric, S. cerevisiae, triplicate retest; hit rate 0.61% among 280,000; inhibition, % at 10 µM; AID 2071, 2009; S. cerevisiae NALP1/ASC/caspase-1 growth, X-gal OD620, 72 h; in the data active = inhibition mostly above about 24%, no sharp cut-off; inactive = mostly below about 32%
NLRP3 yeast inh: NALP3 inflammasome inhibitors in reconstituted yeast, primary screen, luminescence, uHTS | Yeast reconstituted NLRP3/ASC/caspase-1, beta-gal luminescence, 24 h | AID 2825, 2010 | inhibition, % at 10 µM | hit rate 0.39% among 330,000;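 active = inhibition of 50% or more; inactive = inhibition below 50%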;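 note: plate controls were induced DMSO wells for no effect and uninduced yeast grown without galactose for full effect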
TIM10 inh: growth inhibitors of isogenic TIM10 control yeast, primary screen, counter-screen for tim10-1 yeast inhibitor project, luminescence, uHTS; inhibition, % at 10 µM; hit rate 1.4% among 330,000; S. cerevisiae TIM10 strain growth, BacTiter-Glo luminescence, 24 h;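 active = inhibition of 40% or more at the single tested concentration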;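 note: wild-type TIM10 isogenic control strain grown at permissive 25 °C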
NALP3 yeast conf: NALP3 inhibitors retested in yeast, confirmation, luminescence, single concentration. shares compounds with NLRP3 yeast inh. yeast expressing human NALP3. inhibition, % at 10 µM. hit rate 81% among 1,300. AID 435006, 2010; in the data active = inhibition above about 48%
Casp1-ASC yeast: CASP1-PYCARD signaling inhibition in yeast, confirmatory test, counterassay for NLRP3 inhibitor program, one-dose | yeast expressing Caspase-1-ASC, luminescence counter screen | AID 488784, 2010 | hit rate 66% among 1,000 | inhibition, % at 10 µM | shares compounds with NLRP3 yeast inh
NALP3 retest: NALP3 inhibitors in yeast, repeat test, confirmation, luminescence, single concentration, retest; yeast expressing human NALP3, luminescence read-out; shares compounds with NLRP3 yeast inh; hit rate 53% among 1,000; inhibition, % at 10 µM
An asterisk follows results filed as active. Cut-off read from the data, not from the text of the source, unless noted: active = inhibition above about 50%; inactive = the rest.

Screening Cc1cccc(Nc2nc(N)nc(CCl)n2)c1 returned tim10-1 inh 16, V-ATPase pHluor 4, tim23-1 inh 30, NALP1 inh 11, NLRP3 yeast inh 5 and TIM10 inh 22.
CCCN1CCCc2cc(CN)ccc21 was read as tim10-1 inh -2, V-ATPase pHluor 1, tim23-1 inh -4, NALP1 inh -2, NLRP3 yeast inh 54*, TIM10 inh -9 and NALP3 yeast conf 60*.
`Cc1ccc(NC(=O)CN(C)S(=O)(=O)c2cccc3nsnc23)cc1` gave tim10-1 inh 11, V-ATPase pHluor 3, tim23-1 inh 15, NALP1 inh 34, NLRP3 yeast inh -4 and TIM10 inh -17.
For CCCC1(C(=O)O)NC(c2ccccc2O)C2C(=O)N(Cc3ccccc3)C(=O)C21 (stereo unspecified) the results were tim10-1 inh -7, V-ATPase pHluor -2, tim23-1 inh 3, NALP1 inh 11, NLRP3 yeast inh -6 and TIM10 inh 6.
`Oc1ccc(-c2csc(Nc3ccccn3)n2)cc1O` gave tim10-1 inh 22, V-ATPase pHluor 1, tim23-1 inh 13, NALP1 inh 5, NLRP3 yeast inh 12 and TIM10 inh 10.
`C/C(=N\NC(=O)c1cc2ccccc2cc1O)c1cc2ccccc2o1` gave tim10-1 inh 0, V-ATPase pHluor 3, tim23-1 inh 21, NALP1 inh 1, NLRP3 yeast inh 5 and TIM10 inh 3.
Screening Cn1c(SCc2nc(-c3ccc(Cl)cc3)no2)nnc1-c1ccco1 returned tim10-1 inh 21, V-ATPase pHluor 0, tim23-1 inh 39, NALP1 inh -6, NLRP3 yeast inh 53*, TIM10 inh 5, NALP3 yeast conf 66*, Casp1-ASC yeast 49 and NALP3 retest 37.
For Cc1ccc2c(c1)C(CCN)C(=O)N2Cc1ccccc1 (stereo unspecified) the results were tim10-1 inh 11, V-ATPase pHluor -2, tim23-1 inh 19, NALP1 inh 26, NLRP3 yeast inh 51*, TIM10 inh -2, NALP3 yeast conf 68*, Casp1-ASC yeast 52* and NALP3 retest 51*.
NCCNC(=O)c1c(O)c2cccc3c2n(c1=O)CCC3 was read as tim10-1 inh -14, V-ATPase pHluor 1, tim23-1 inh 41, NALP1 inh 35*, NLRP3 yeast inh 61*, TIM10 inh 33, NALP3 yeast conf 75*, Casp1-ASC yeast 51* and NALP3 retest 46.
Screening CCCC[C@H](CC(=O)c1ccccc1)[C@@H](OC(C)=O)C(=O)Oc1c(C(C)C)cccc1C(C)C returned tim10-1 inh 0, V-ATPase pHluor 4, tim23-1 inh 0, NLRP3 yeast inh 15 and TIM10 inh -6.
`CC(=O)OCC(=O)C1CCC2C3CC=C4CC(O)CCC4(C)C3CCC12C` (stereo unspecified) gave tim10-1 inh 21, V-ATPase pHluor 13, tim23-1 inh 30, NLRP3 yeast inh 74*, TIM10 inh 23, NALP3 yeast conf 81*, Casp1-ASC yeast 77* and NALP3 retest 66*.
CCCSc1ccc([C@H]2N[C@@](C)(C(=O)OC)[C@H]3C(=O)N(C)C(=O)[C@@H]23)cc1 was read as tim10-1 inh 1, V-ATPase pHluor 1, tim23-1 inh 4, NLRP3 yeast inh 51*, TIM10 inh -5, NALP3 yeast conf 48, Casp1-ASC yeast 16 and NALP3 retest 16.
`Cc1ccc(Nc2nc(N)c3ccccc3n2)cc1Cl` gave tim10-1 inh 5, V-ATPase pHluor 2, tim23-1 inh 44, NALP1 inh 37, NLRP3 yeast inh 55*, TIM10 inh 25, NALP3 yeast conf 65*, Casp1-ASC yeast 38 and NALP3 retest 32.
Screening Fc1ccccc1-c1[nH]ncc1-c1nnnn1-c1ccccc1 returned tim10-1 inh 10, V-ATPase pHluor 2, tim23-1 inh 12, NALP1 inh -3, NLRP3 yeast inh 15 and TIM10 inh -11.
O=S(=O)(c1ccccc1F)N1CCN(c2nc3ccccc3s2)CC1 was read as tim10-1 inh -13, V-ATPase pHluor -1, tim23-1 inh 8, NALP1 inh 29, NLRP3 yeast inh 7 and TIM10 inh 5.
Screening CCCCNS(=O)(=O)c1ccc2nc(SCC(=O)c3ccc(C#N)cc3)[nH]c2c1 returned tim10-1 inh 14, V-ATPase pHluor 3, tim23-1 inh 15, NALP1 inh -9, NLRP3 yeast inh 1 and TIM10 inh 6.
For CCOC(=O)CCCCCC(=O)Nc1ccc2c(c1)C(=O)N([C@H](C)CO)C[C@@H](C)[C@@H](CN(C)C(=O)CCC(F)(F)F)OCCCC[C@H](C)O2 the results were V-ATPase pHluor 2.
For O=C(Nc1ccc(-c2nc3cccnc3s2)cc1)c1ccco1 the results were tim10-1 inh -52, V-ATPase pHluor 6, tim23-1 inh 32, NLRP3 yeast inh 51*, TIM10 inh -15, NALP3 yeast conf 72*, Casp1-ASC yeast 46 and NALP3 retest 48.
Screening Nc1c(-c2ccccc2)cnn1-c1cccc(C(F)(F)F)c1 returned tim10-1 inh -25, tim23-1 inh -16, NALP1 inh 43, NLRP3 yeast inh 60*, TIM10 inh -41, NALP3 yeast conf 62*, Casp1-ASC yeast 62* and NALP3 retest 53*.
Screening Cc1ccc(C)c(Oc2nnnn2-c2ccccc2)c1 returned tim10-1 inh 28, V-ATPase pHluor 4, tim23-1 inh 30, NALP1 inh 3, NLRP3 yeast inh -108, TIM10 inh 27 and NALP3 yeast conf -5.
For OC(CNCCc1ccc(C(F)(F)F)cc1)COc1cccc2ccccc12 (stereo unspecified) the results were tim10-1 inh 39, V-ATPase pHluor 2, tim23-1 inh -60, NALP1 inh 103*, NLRP3 yeast inh 28 and TIM10 inh -41.
For O=C(Cc1ccc(Br)cc1)Nc1ccc(Cl)cc1 the results were tim10-1 inh -4, V-ATPase pHluor -1, tim23-1 inh 7, NALP1 inh -2, NLRP3 yeast inh 28 and TIM10 inh -13.
Screening O=C(OCc1nc2ccc(Cl)cc2n1CCO)c1ccc(O)cc1 returned tim10-1 inh 14, V-ATPase pHluor 3, tim23-1 inh 3, NALP1 inh 24, NLRP3 yeast inh -5 and TIM10 inh -2.
